# Test results reported in PubChem BioAssay.
# “And” between values parts separate entries of the source, which are not always exact repeats. Equal values may be shown once. The source made the active and inactive calls.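 Rule for the calls, unless noted: active = compounds whose cell count with miR-34 switched on is under 0.7 times the count with it off; inactive = the rest.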
# Experiments:
# [1] = sensitizers of A549 cells to miR-34 induction, primary screen, imaging, A549 dox-inducible miR-34, nuclei and caspase counts (AID 1347080); conditions: A549 miR-34 inducible, Hoechst nuclei count, 48 h
# [2] = survival rescue of mitochondrial mutant cells in low glucose, primary screen, MELAS cybrids, Rieske KO mouse fibroblasts, CellTiter-Glo (AID 1508586;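 active = mean z-score across replicates of 1.96 or higher in either the MELAS or the Rieske mutant cell line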;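 note: z relative to plate mean and SD of compound and empty wells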)
# [3] = target: NAD(+) hydrolase SARM1 (Homo sapiens) (UniProt Q6SZW1); experiment: SARM1 TIR NADase inhibitors, cell lysate, NAD-Glo luminescence (AID 1508614;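 active = compound whose remaining NAD level is above about 45 nM, limit read from the data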;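 note: higher remaining NAD means stronger inhibition of SARM1 NADase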); conditions: SAM-TIR HEK293T lysate NADase, at 1 µM, stronger effect = higher value
# [4] = target: Mitogen-activated protein kinase 7 (Homo sapiens) (UniProt Q13164); experiment: ERK5 transactivation activators in reporter cells, primary screen, cell-based, HTS (AID 1508626;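 active = luciferase signal above three times the same-plate solvent-only control wells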;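 note: luciferase driven by Gal4-ERK5 fusion binding five Gal4 sites before minimal TATA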); conditions: HeLa Gal4-ERK5 transactivation, 18 h, at 5 µM, stronger effect = higher value
# [5] = phospholipid biosynthesis inhibitors in animal cells, primary screen, cell-based, LOPAC library, screen 4 (AID 1347384; call rule not given here); conditions: phospholipid biosynthesis inhibition screen, at 10 µM
# [6] = viability rescue of complex I mutant cybrids, primary screen, cell-based, galactose medium, ATP luminescence (AID 1645843;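 active = z-score of at least 1.8 in each of two replicates, scored against plate mean and spread of sample wells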;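 note: positive z means more ATP and so rescue of galactose-driven cybrid death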); conditions: complex I mutant cybrid cells, 72 h, stronger effect = higher value
# [7] = LFS_MB_P medulloblastoma growth inhibition, cell-based, chromothripsis tumors, cisplatin or BGB combos (AID 1671449; in the data active = inhibition above about 80%;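 note: cells exposed for 96 hours; 0% = vehicle DMSO and 100% = killing by high DMSO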); conditions: LFS_MB_P medulloblastoma cells
# [8] = HDN33 neuroblastoma growth inhibition, cell-based, chromothripsis tumors, cisplatin or BGB combos (AID 1671450; in the data active = inhibition above about 80%;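 note: cells exposed to compound for four days; 0% = vehicle DMSO and 100% = cell killing by high DMSO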); conditions: HDN33 neuroblastoma cells, stronger effect = higher value
# [9] = ICB984 medulloblastoma cell growth inhibition, synergistic combos for chromothripsis tumors, cisplatin or BGB combos (AID 1671451; call rule not given here;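 note: cells exposed for 96 hours before readout; 0% = vehicle DMSO and 100% = killing by high DMSO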); conditions: ICB984 medulloblastoma cells, drug combinations, stronger effect = higher value
# [10] = LFS_MB_1R medulloblastoma cell growth inhibition, synergistic combos for chromothripsis tumors, cisplatin or BGB combos (AID 1671452; in the data active = inhibition above about 80%;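 note: cells exposed for 96 hours before readout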); conditions: LFS_MB_1R medulloblastoma cells, stronger effect = higher value
# [11] = HTB85 osteosarcoma cell growth inhibition, synergistic combos for chromothripsis tumors, BGB or cisplatin IC20 combos (AID 1671453; in the data active = inhibition above about 80%;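 note: cells exposed for 96 hours before readout; 0% = vehicle DMSO and 100% = high DMSO killing control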); conditions: HTB85 osteosarcoma cells, drug combinations, stronger effect = higher value
# [12] = CRL2098 osteosarcoma cell growth inhibition, synergistic combos for chromothripsis tumors, BGB or cisplatin IC20 combos (AID 1671454; in the data active = inhibition above about 80%;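 note: cells exposed for 96 h before readout; 0% = vehicle DMSO and 100% = killing by high DMSO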); conditions: CRL2098 osteosarcoma cells, drug combinations, stronger effect = higher value
# [13] = HD-MB03 medulloblastoma cell growth inhibition, synergistic combos for chromothripsis tumors, BGB or cisplatin IC20 combos (AID 1671455; in the data active = inhibition above about 83%;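 note: 0% = vehicle DMSO and 100% = high DMSO as cytotoxic control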); conditions: HD-MB03 medulloblastoma cells, stronger effect = higher value
# [14] = stronger effect = lower value, cell number ratio, induced over uninduced
# [15] = measured here: relative caspase fold change +Dox/-Dox
# [16] = measured here: total cells with miR-34 induction, stronger effect = lower value
# [17] = measured here: total cells without miR-34 induction
# [18] = MELAS cybrid survival, CellTiter-Glo 48 h, stronger effect = higher value
# [19] = Rieske KO mouse fibroblast survival, CellTiter-Glo 72 h
# [20] = measured here: combination with BGB IC40, at 0.05 µM
# Chain of NAD(+) hydrolase SARM1 (Homo sapiens) (Q6SZW1 whole entry, looked up, the tested form may be a part): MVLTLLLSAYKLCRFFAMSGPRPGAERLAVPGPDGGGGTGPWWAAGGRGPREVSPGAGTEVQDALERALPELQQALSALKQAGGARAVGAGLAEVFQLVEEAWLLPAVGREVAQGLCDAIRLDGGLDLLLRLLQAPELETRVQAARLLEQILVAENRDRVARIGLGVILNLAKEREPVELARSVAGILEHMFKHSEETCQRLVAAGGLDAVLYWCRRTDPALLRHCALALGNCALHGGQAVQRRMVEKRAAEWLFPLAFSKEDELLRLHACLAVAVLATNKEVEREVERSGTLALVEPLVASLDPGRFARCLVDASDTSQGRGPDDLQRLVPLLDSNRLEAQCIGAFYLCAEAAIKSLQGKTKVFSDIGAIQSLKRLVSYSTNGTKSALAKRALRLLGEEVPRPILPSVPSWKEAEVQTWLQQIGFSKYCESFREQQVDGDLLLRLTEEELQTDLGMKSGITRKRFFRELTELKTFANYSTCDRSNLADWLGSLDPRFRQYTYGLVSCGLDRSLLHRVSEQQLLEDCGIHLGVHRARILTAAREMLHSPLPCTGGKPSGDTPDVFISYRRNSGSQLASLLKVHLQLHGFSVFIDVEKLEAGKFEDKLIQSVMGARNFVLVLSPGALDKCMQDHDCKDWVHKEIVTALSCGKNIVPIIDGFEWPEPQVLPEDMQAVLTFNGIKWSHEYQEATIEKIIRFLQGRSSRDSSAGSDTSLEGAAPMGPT
# Chain of Mitogen-activated protein kinase 7 (Homo sapiens) (Q13164 whole entry, looked up, the tested form may be a part): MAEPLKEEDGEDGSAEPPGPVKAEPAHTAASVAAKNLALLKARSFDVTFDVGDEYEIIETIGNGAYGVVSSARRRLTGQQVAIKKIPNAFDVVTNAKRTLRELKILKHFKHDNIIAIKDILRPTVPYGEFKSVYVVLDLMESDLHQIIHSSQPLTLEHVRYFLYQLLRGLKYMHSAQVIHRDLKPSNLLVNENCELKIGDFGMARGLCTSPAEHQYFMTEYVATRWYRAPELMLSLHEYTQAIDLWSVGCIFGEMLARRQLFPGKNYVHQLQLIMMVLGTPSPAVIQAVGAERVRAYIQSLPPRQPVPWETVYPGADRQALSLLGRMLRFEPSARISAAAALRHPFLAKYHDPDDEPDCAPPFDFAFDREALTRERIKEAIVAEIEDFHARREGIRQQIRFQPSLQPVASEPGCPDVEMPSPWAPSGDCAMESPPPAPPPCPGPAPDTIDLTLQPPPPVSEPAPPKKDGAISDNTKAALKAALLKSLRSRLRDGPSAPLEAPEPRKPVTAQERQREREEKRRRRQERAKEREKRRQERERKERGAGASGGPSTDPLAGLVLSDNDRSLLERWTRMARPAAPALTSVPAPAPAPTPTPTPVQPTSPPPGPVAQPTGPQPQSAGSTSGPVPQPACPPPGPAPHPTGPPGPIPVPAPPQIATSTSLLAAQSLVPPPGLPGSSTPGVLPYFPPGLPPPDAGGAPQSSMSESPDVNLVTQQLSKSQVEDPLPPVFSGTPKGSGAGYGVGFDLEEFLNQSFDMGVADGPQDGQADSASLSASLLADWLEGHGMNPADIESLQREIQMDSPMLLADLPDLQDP
structure (smiles),measurement,setting,value
CCCCC1(COC(=O)CCC(=O)O)C(=O)N(c2ccccc2)N(c2ccccc2)C1=O,fold change,[1]; [14],0.884 (inactive)
same,fold change,[1]; [15],1.12
same,cell count,[1]; [16],8700
same,cell count,[1]; [17],9850
same,z-score,[2]; [18],0.542 (inactive)
same,z-score,[2]; [19],0.234
same,remaining NAD,[3],10 nM (inactive)
COc1ccc(C(=O)c2ccccc2)c(O)c1,fold change,[1]; [14],0.864 (inactive) and 0.859 (inactive)
same,fold change,[1]; [15],1.19 and 0.952
same,cell count,[1]; [16],7820 and 11100
same,cell count,[1]; [17],9050 and 12900
same,z-score,[2]; [18],-0.0705 (inactive)
same,z-score,[2]; [19],-1.09
same,remaining NAD,[3],10 nM (inactive)
same,luciferase signal,[4],36 AU (inactive)
CCOC(=O)n1ccn(C)c1=S,fold change,[1]; [14],0.866 (inactive) and 0.865 (inactive)
same,fold change,[1]; [15],1.28 and 0.473
same,cell count,[1]; [16],8700 and 8400
same,cell count,[1]; [17],10100 and 9710
same,z-score,[2]; [18],-0.0629 (inactive) and 0.57 (inactive)
same,z-score,[2]; [19],-0.122 and 0.0161
same,remaining NAD,[3],10 nM (inactive)
CN(C)CC[C@@H](c1ccc(Br)cc1)c1ccccn1,fold change,[1]; [14],0.946 (inactive)
same,fold change,[1]; [15],1.72
same,cell count,[1]; [16],9070
same,cell count,[1]; [17],9580
same,outcome,[5],inactive
same,z-score,[6],-0.265 (inactive)
C[C@](N)(Cc1ccc(O)cc1)C(=O)O,fold change,[1]; [14],1.06 (inactive)
same,fold change,[1]; [15],0.881
same,cell count,[1]; [16],10300
same,cell count,[1]; [17],9680
same,outcome,[5],inactive
same,luciferase signal,[4],60 AU (inactive)
same,z-score,[6],0.71 (inactive)
CN(C)CC[C@@H](c1ccc(Cl)cc1)c1ccccn1,fold change,[1]; [14],1.01 (inactive)
same,fold change,[1]; [15],1.39
same,cell count,[1]; [16],9880
same,cell count,[1]; [17],9740
same,outcome,[5],inactive
same,remaining NAD,[3],10 nM (inactive)
same,luciferase signal,[4],40 AU (inactive)
same,z-score,[6],-0.155 (inactive)
Cc1c(N(C)C)c(=O)n(-c2ccccc2)n1C,fold change,[1]; [14],0.875 (inactive) and 0.837 (inactive)
same,fold change,[1]; [15],1.16 and 0.645 and 2.71
same,cell count,[1]; [16],7950 and 7780 and 11100
same,cell count,[1]; [17],9080 and 9290 and 12700
same,z-score,[2]; [18],-0.0296 (inactive) and -0.452 (inactive)
same,z-score,[2]; [19],-0.137 and 0.114
same,remaining NAD,[3],10 nM (inactive)
same,luciferase signal,[4],60 AU (inactive)
Cc1nc2sccn2c(=O)c1CCN1CCC(=C(c2ccc(F)cc2)c2ccc(F)cc2)CC1,fold change,[1]; [14],1.04 (inactive) and 0.919 (inactive) and 0.754 (inactive)
same,fold change,[1]; [15],0.73 and 0.904 and 7.37
same,cell count,[1]; [16],8680 and 6720 and 10000
same,cell count,[1]; [17],8330 and 7320 and 13300
same,outcome,[5],inactive
same,remaining NAD,[3],10 nM (inactive)
same,luciferase signal,[4],152 AU (active)
same,z-score,[6],-1.37 (inactive) and -0.82 (inactive)
O=C(O)CCCCCCCC(=O)O,fold change,[1]; [14],0.959 (inactive) and 0.941 (inactive)
same,fold change,[1]; [15],0.966 and 3.31
same,cell count,[1]; [16],9890 and 11100
same,cell count,[1]; [17],10300 and 11800
same,outcome,[5],inactive
same,remaining NAD,[3],10 nM (inactive)
same,luciferase signal,[4],24 AU (inactive)
same,z-score,[6],0.635 (inactive)
same,inhibition,"[7]; at 0.5 µM, stronger effect = higher value",14.6% (inactive)
same,inhibition,"[7]; measured here: combination with BGB IC20, at 0.005 µM",-16.4%
same,inhibition,"[7]; measured here: combination with BGB IC40, at 0.005 µM",-8.17%
same,inhibition,[7]; [20],6.68%
same,inhibition,"[7]; measured here: combination with cisplatin, at 0.5 µM, stronger effect = higher value",8.46%
same,inhibition,"[7]; measured here: combination with cisplatin, at 5 µM, stronger effect = higher value",-13.6%
same,inhibition,"[8]; BGB combo, at 5 µM",-29.2%
same,inhibition,[8]; at 0.5 µM,-40.9% (inactive)
same,inhibition,"[8]; cisplatin combo, at 5 µM",-22.7%
same,inhibition,"[8]; measured here: with BGB IC20 combination, at 0.5 µM",-45.6%
same,inhibition,"[8]; measured here: with cisplatin IC20 combination, at 0.5 µM",-37.4%
same,inhibition,"[8]; single agent, at 5 µM",-34.5%
same,inhibition,"[9]; BGB IC20 combo, at 0.005 µM",-5.6%
same,inhibition,"[9]; BGB IC40 combo, at 0.005 µM",-44.6%
same,inhibition,"[9]; BGB IC40 combo, at 0.05 µM",-20.8%
same,inhibition,[9]; at 0.5 µM,-26.1% (inactive)
same,inhibition,"[9]; cisplatin combo, at 0.05 µM",-24.1%
same,inhibition,"[9]; cisplatin combo, at 0.5 µM",-19.2%
same,inhibition,"[9]; cisplatin combo, at 5 µM",-29.2%
same,inhibition,"[9]; measured here: 5 uM single agent, at 5 µM",-20.6%
same,inhibition,[10]; at 0.5 µM,-28.5% (inactive)
same,inhibition,[10]; [20],-23.1%
same,inhibition,"[10]; measured here: combination with cisplatin, at 0.5 µM",-37.2%
same,inhibition,"[10]; measured here: combination with cisplatin, at 5 µM",-71.3%
same,inhibition,[11]; at 0.5 µM,-17.1% (inactive)
same,inhibition,"[11]; measured here: with BGB IC20, at 0.5 µM",-39.9%
same,inhibition,"[11]; measured here: with BGB IC20, at 5 µM",-68.2%
same,inhibition,"[11]; measured here: with cisplatin IC20, at 0.5 µM",-8.83%
same,inhibition,"[11]; measured here: with cisplatin IC20, at 5 µM",0.863%
same,inhibition,"[11]; single agent, at 5 µM",-30.9%
same,inhibition,[12]; at 0.5 µM,-76.3% (inactive)
same,inhibition,"[12]; measured here: combination with BGB at IC20, at 0.5 µM",-57.7%
same,inhibition,"[12]; measured here: combination with cisplatin at IC20, at 0.5 µM",-93.4%
same,inhibition,[13]; at 0.5 µM,-14.1% (inactive)
same,inhibition,"[13]; measured here: combo with BGB at IC20, at 0.5 µM",-13.8%
same,inhibition,"[13]; measured here: combo with cisplatin at IC20, at 0.5 µM",-19.9%
Nc1c2c(nc3ccccc13)CCCC2O (stereo unspecified),fold change,[1]; [14],0.95 (inactive) and 0.845 (inactive) and 0.969 (inactive)
same,fold change,[1]; [15],0.943 and 1.26 and 0.952
same,cell count,[1]; [16],9940 and 8540 and 10300
same,cell count,[1]; [17],10500 and 10100 and 10600
same,outcome,[5],inactive
same,z-score,[2]; [18],1.73 (inactive) and -0.394 (inactive)
same,z-score,[2]; [19],0.362 and -0.175
same,luciferase signal,[4],36 AU (inactive)
same,z-score,[6],0.445 (inactive) and 0.48 (inactive)
CN1CCOC(c2ccccc2)c2ccccc2C1 (stereo unspecified),fold change,[1]; [14],0.979 (inactive) and 0.925 (inactive)
same,fold change,[1]; [15],1.1 and 3.08
same,cell count,[1]; [16],8830 and 11200
same,cell count,[1]; [17],9020 and 12100
same,z-score,[2]; [18],0.332 (inactive)
same,z-score,[2]; [19],0.617
same,remaining NAD,[3],10 nM (inactive)
same,luciferase signal,[4],120 AU (inactive)
Cc1c(O)cccc1C(=O)N[C@@H](CSc1ccccc1)[C@H](O)CN1C[C@H]2CCCC[C@H]2C[C@H]1C(=O)NC(C)(C)C,fold change,[1]; [14],0.973 (inactive) and 1.07 (inactive)
same,fold change,[1]; [15],1.56 and 1.1
same,cell count,[1]; [16],1740 and 4590
same,cell count,[1]; [17],1780 and 4280
same,outcome,[5],inactive
same,z-score,[2]; [18],-0.847 (inactive) and 0.17
same,z-score,[2]; [19],0.453 and 2.01
same,z-score,[6],-1.03 (inactive) and -1.48 (inactive)
CCc1c(C)[nH]c2c1C(=O)C(CN1CCOCC1)CC2 (stereo unspecified),fold change,[1]; [14],1.14 (inactive) and 0.913 (inactive) and 0.969 (inactive)
same,fold change,[1]; [15],1.35 and 0.853 and 0.538
same,cell count,[1]; [16],11100 and 9250 and 9310
same,cell count,[1]; [17],9700 and 10100 and 9610
same,outcome,[5],inactive
same,z-score,[2]; [18],0.0774 (inactive)
same,z-score,[2]; [19],-0.448
same,z-score,[6],0.39 (inactive) and -0.105 (inactive)
